Laboratory results taken from PubChem BioAssay AID743279 (National Center for Advancing Translational Sciences (NCATS), 2014).
Screen size: about 360,000 compounds; about 17,000 (4.7%) were called active. Inconclusive results (about 5%) are left out. The sample holds actives, similar compounds and a random draw of the others, so the mix is not that of the screen. Values without a mark were called inactive. Cut-off read from the data, not from the text of the source: active = activity change below about -50%; inconclusive = mostly about -30% to -49%; inactive = weaker than that.

Assay: qHTS for Inhibitors of Inflammasome Signaling: IL-1-beta AlphaLISA Primary Screen
Conditions: THP-1 LPS/ATP IL-1B secretion, 16 h; at 57.5 µM, stronger effect = lower value
Method in brief: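 THP-1 cells pretreated 1 hr with compounds (up to 57.5 uM final), then stimulated with LPS (250 ng/mL final) plus ATP (1.25 mM final); secreted IL-1B measured by AlphaLISA after 16 hr, decreased signal indicating inhibition.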
% is set by controls: 0 for no effect and ±100 for the full control effect.

SMILES | activity change
CC(=O)Nc1cccc(-c2cc(NC(C)=O)c3ncc(-c4ccccc4)n3c2)c1 | 12.6%
COc1ccc(C(=O)NCc2ccc(Cl)cc2)cc1S(=O)(=O)N1CCCC1 | -19.3%
COc1ccc(S(=O)(=O)N2CCCCCC2)cc1C(=O)N(C)Cc1cccc(OC)c1OC | -8.59%
COc1cccc(/C=N/NC(=O)CNC(=O)c2ccc(S(=O)(=O)N3CCOCC3)cc2)c1OC | -0.608%
CCn1c(NCCc2ccc(OC)c(OC)c2)nc2c1c(=O)n(C)c(=O)n2C | 5.08%
Cc1cc(C)cc(NS(=O)(=O)Cc2ccccc2)c1 | -5.28%
O=C(Nc1cccc(F)c1)NC1CCCc2ccccc21 (stereo not drawn) | -9.52%
C/C=C/c1ccc(OCCCCN2CCC(C)CC2)c(OC)c1 | -54% (active)
CCOc1cc2[nH]c(=S)n(Cc3ccc(C(=O)NCCOC)cc3)c(=O)c2cc1OCC | 0%
CCC(C)(C)n1nnnc1C(c1cccs1)N1CCN(c2nc3ccccc3s2)CC1 (stereo not drawn) | -62.8% (active)
O=C(Nc1cnn(Cc2ccc(Cl)cc2)c1)C1CCCC1 | -16.9%
O=C(Nc1ccccc1C(=O)N1CCOCC1)c1ccc(Cl)cc1 | 12.7%
OCC(O)C1OCOC(C(O)CO)C1O (stereo not drawn) | -2.84%
Cc1ccc(C)c(OCCC(=O)OCC(=O)NC(=O)NCc2ccccc2)c1 | -87.8% (active)
CCOC(=O)CCc1c(C)c(C#N)c2[nH]c3ccccc3n2c1=O | -90.1% (active)
CCCCc1ccc(NC(=O)CN2C(=O)NC(Cc3ccccc3)C2=O)cc1 (stereo not drawn) | -1.39%
COCOCCn1cc(CN2CCS(=O)(=O)N(Cc3ccc(-c4cccc(N(C)C)c4)cc3)C(CC(C)C)C2=O)nn1 (stereo not drawn) | -1.55%
COc1ccc(NC(=O)CCCOc2ccc(C(C)=O)cc2)cc1S(=O)(=O)N1CCCCC1 | 5.4%
CC(C)c1nccn1S(=O)(=O)c1cc([N+](=O)[O-])ccc1Cl | 0%
O=C(Nc1cccc(F)c1)N1C2CCC1CC(O)(c1cccnc1)C2 (stereo not drawn) | 31.6%

SMILES | activity change
CCCCNC(=O)C[C@@H]1C[C@@]2(C(=O)OC)CC(C)(C)CC=C2N(Cc2ccco2)C1=O | -1.57%
CCn1c2ccccc2c2cc(NC(=O)CNC)ccc21 | -85.6% (active)
CCCNC(=O)C1(C)CCCN(C(=O)c2oc3ccccc3c2C)C1 (stereo not drawn) | 35.7%
O=[N+]([O-])c1ccccc1S(=O)(=O)Nc1cccc2cccnc12 | -99.8% (active)
COc1ccccc1-c1sc2ccccc2c1-c1ccc(Br)nc1 | 26.6%
O=C(C1=C[C@H](C2CC2)C[C@H](OCc2ccc(CO)cc2)O1)N1CCN(Cc2ccccc2)CC1 | -22.6%
Cc1ccc(S(=O)(=O)N2CCOCC2)cc1C(=O)Nc1ccccc1N1CCCC1 | -1.43%
O=C(Nc1cccc(Br)c1)C1CC(=O)N(C2CCCC2)C1 (stereo not drawn) | 15.6%
COc1cc(C(=O)N(C)Cc2cccc(OC)c2OC)ccc1OCC(=O)Nc1cccc(C(F)(F)F)c1 | -57.3% (active)
CCCCCCCCOC1OC(CO)C(O)C(O)C1NC(C)=O (stereo not drawn) | 48.8%
COc1ccc(C(=O)NC2CCN(C(=O)Nc3ccc(F)cc3)CC2)cc1 | 17.5%
COc1ccc(NC(=O)CN(C)C(=O)CNC(=O)C2CCCCC2)cc1 | inactive
O=C(O)c1ccccc1/C=N/Nc1ccc(S(=O)(=O)Nc2ccc(Cl)cc2)cc1[N+](=O)[O-] | 12.8%
Cc1ccc2nc(SCC(=O)NC3CCCC3)[nH]c2c1 | -11.8%
C[C@@H]1CN([C@@H](C)CO)C(=O)CCCn2nncc2CO[C@@H]1CN(C)S(=O)(=O)c1ccc(-c2ccccc2)cc1 | -3.91%
CCn1c(/C=C/Nc2ccccc2)[n+](CC)c2ccc(C(=O)OCC(F)(F)F)cc21 | -98.2% (active)
O=c1[nH]c2ccccc2n1C1CCN(CCOc2ccccc2)CC1 | -51.9% (active)
COc1ccc(NC(=O)CSc2nnnn2-c2cccc(OC)c2)cc1 | -9.12%
O=C(/C=C/c1ccc(Cl)cc1)N1CCN(c2ccccc2[N+](=O)[O-])CC1 | -78.3% (active)
COC(=O)CCCCCN1C(=O)NC(c2ccc(-c3ccccc3)cc2)C(C(=O)OCc2ccccc2)=C1C (stereo not drawn) | -1.28%

SMILES | activity change
COc1ccc(C2CC(c3cccs3)=NN2C(=O)COC(=O)c2cc3ccccc3cc2O)cc1OC (stereo not drawn) | 12.7%
CCC(c1nc2ccccc2[nH]1)n1c(=O)c(-c2cccs2)nc2ccccc21 (stereo not drawn) | -20%
O=C(Cc1ccc(-c2ccccc2)cc1)NC(c1ccccc1)c1ccccc1 | 18.8%
Clc1ccccc1Nc1nc(NCc2cccs2)nc2ccsc12 | 42.9%
COc1ccc(Cl)cc1C(=O)NNC(=S)NC(=O)/C=C/c1ccco1 | 26.9%
COC(=O)Cn1nc(-c2ccccc2)c2cc(Cl)ccc21 | -6.25%
COc1ccc(C/C(C)=N/NC(=O)c2cc(C)oc2C)cc1 | -3.42%
O=C(COc1ccc(Br)cc1F)NCC1(N2CCCCC2)CCCCC1 | -9.53%
CC(C)CCOc1ccc(C(=O)Nc2cc(S(=O)(=O)N3CCOCC3)ccc2N2CCOCC2)cc1 | -18.6%
CC1(C(=O)NS(=O)(=O)c2cccc(F)c2)CCN1C(=O)Cc1cc(F)ccc1F (stereo not drawn) | 17.9%
Cc1[nH]c(N)nc(=S)c1CCCNc1ccccc1 | 5.82%
CC(C)(C)S(=O)(=O)N1Cc2cc(CO)cc(CCO)c2[C@H]1CCO | 8.29%
Brc1c(CSc2nncc3ccccc23)nc2ccccn12 | -74% (active)
CN(c1ccccc1)S(=O)(=O)c1ccc(C(=O)NCc2cccnc2)cc1 | 12%
O=c1[nH]c(N2CCN(Cc3ccc4c(c3)OCO4)CC2)nc2c1CCCC2 | 4.34%
O=C(CCNC(=O)c1ccc(Cl)cc1)NC1CCCc2ccccc21 (stereo not drawn) | 1.14%
CCOc1cc(C(=O)O)ccc1OCCOc1ccccc1 | 4.78%
COc1cccc(-c2ccc3c(c2)N(Cc2ccccc2OC)C(=O)C(C)S3)c1 (stereo not drawn) | 43.9%
